Screens (PubChem BioAssay)
Shn3 3UTR inh: reduction of Shn3 3'UTR firefly luciferase signal, primary screen, Schnurri-3 inhibitor project, cell-based, Clone20 osteoblasts, set 2. 360,000 tested, 0.52% active. inhibition, % at 12.5 µM. AID 588674, 2011. Clone20 osteoblast Shn3 3'UTR firefly luciferase, 24 h;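 active = mean inhibition of at least 75% with every replicate also reaching 75%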
KKLEB cytotox: cytotoxicity in KKLEB CF airway cells, primary screen, cytotoxicity control for CF NF-kB inhibitor project, cell-based, uHTS, fluorescence assay plates. 360,000 tested, 0.36% active. KKLEB CF airway cells viability, ATPlite luminescence, overnight; hits give low values; cells stimulated with P. aeruginosa culture filtrate. activity change (cytotoxicity), % at 5 µM;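 active = corrected activity change at or below -50% at 5 µM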
CF NFkB block: inhibitors of PAF-induced NF-kB signaling, primary screen, cell-based, GFP fluorescence, uHTS; KKLEB NF-kB-GFP reporter, GFP fluorescence overnight; inhibition, % at 5 µM; 360,000 tested, 0.86% active; AID 588850, 2011;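 active = at least 50% inhibition at 5 µM, scaled per plate between neutral and stimulator controls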;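 note: PAF is a Pseudomonas aeruginosa culture filtrate used as stimulus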
HIF-2a block: HIF-2a reporter inhibitors, primary screen, luminescence, 786-0 RCC cells. 786-0 RCC cells HIF-2a reporter, luciferase luminescence, overnight. inhibition, % at 18.8 µM. 360,000 tested, 0.72% active;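 active = inhibition of the luminescence signal of 40% or more relative to plate controls, in a single-dose primary screen at 18.75 µM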
Peg3 promoter: Peg3 promoter-driven luciferase inhibitors, primary screen, cell-based, HeLa, luciferase luminescence; HeLa PEG-Prom luciferase reporter, overnight; inhibition, % at 20 µM; 360,000 tested, 1.7% active; AID 588405, 2011;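 active = inhibition of at least 50% at 20 µM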
LMP1 NFkB inh: EBV LMP1-driven NF-kappaB luciferase reporter inhibitors, primary screen, cell-based, luminescence, single point. AID 504558, 2011. LMP1-induced NF-kappaB luciferase reporter cells. inhibition, % at 12.5 µM. 350,000 tested, 0.69% active; in the data active = inhibition above about 41%
Mdm2-MdmX confirm: retested Mdm2-MdmX interaction blockers, confirmation, cell-based, luminescence, single concentration, set 2 | SaOS-2 split-luciferase Mdm2/MdmX complementation | inhibition, % at 8 µM | shares compounds with HIF-2a block | 740 tested, 99% active;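 active = mean inhibition of the luminescence signal across two replicates at or above 26 percent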
Target sequence (O15151 whole entry, looked up): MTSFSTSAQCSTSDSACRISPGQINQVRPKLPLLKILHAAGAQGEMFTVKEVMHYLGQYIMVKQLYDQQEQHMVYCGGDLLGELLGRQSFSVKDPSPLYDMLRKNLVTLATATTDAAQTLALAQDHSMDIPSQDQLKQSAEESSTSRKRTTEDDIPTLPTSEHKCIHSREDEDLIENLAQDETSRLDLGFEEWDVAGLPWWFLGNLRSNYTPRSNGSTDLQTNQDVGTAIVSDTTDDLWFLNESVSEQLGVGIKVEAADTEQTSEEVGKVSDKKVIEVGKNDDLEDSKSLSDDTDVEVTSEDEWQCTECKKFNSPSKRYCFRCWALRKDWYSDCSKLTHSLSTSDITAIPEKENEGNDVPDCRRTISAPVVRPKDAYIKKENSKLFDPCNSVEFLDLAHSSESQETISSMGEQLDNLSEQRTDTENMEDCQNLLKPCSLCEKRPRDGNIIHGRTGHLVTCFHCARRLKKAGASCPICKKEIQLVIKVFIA
Target sequence (Q00987 whole entry, looked up): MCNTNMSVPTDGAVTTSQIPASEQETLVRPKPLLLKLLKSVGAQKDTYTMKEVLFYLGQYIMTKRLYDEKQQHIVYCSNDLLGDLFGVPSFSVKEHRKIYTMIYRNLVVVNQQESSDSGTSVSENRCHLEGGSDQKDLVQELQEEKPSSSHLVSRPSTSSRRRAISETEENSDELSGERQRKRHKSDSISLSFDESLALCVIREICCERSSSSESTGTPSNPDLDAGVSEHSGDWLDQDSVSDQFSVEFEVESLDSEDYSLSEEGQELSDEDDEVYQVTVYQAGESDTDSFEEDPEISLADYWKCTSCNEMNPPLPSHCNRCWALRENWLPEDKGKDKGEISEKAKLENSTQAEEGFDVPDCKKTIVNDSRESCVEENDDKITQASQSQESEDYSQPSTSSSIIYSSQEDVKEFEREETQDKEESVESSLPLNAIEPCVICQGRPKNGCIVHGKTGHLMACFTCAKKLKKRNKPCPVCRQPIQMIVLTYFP
HIF-2a inh conf: HIF-2a reporter inhibitor retest, confirmation, luminescence, 786-0 RCC cells | HIF-2a luciferase reporter luminescence, overnight | inhibition, % at 18.8 µM | shares compounds with HIF-2a block | 1,800 tested, 56% active;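 active = mean inhibition across four replicates of at least 40 percent at the single tested concentration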
HIF-1a counter: HIF-1a luciferase reporter signal reduction – MiaPaCa-2 cells, single concentration, counter-screen for HIF-2a inhibitor project, confirmation; 1,800 tested, 72% active; shares compounds with HIF-2a block; MiaPaCa-2 HIF-1a luciferase reporter, desferoxamine, overnight; inhibition, % at 18.8 µM;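 active = mean inhibition of the reporter signal across four replicates at the single tested dose of 50% or more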
Of the large screens only hits and unclear results are named; the others gave an inactive call (follow-up assays come after a bar, where shown). Shown are actives, neighbours in structure and some others; about 2.9% of the full set was active somewhere.

O=C(O)c1cccc(-c2nnn(Cc3ccccc3Cl)n2)c1	HIF-2a block 64.7 | HIF-2a inh conf 62.9 | HIF-1a counter inactive
CCCCC(NC(=O)CCc1c(C)c2cc3c4c(oc3c(C)c2oc1=O)CCCC4)C(=O)O (stereo unspecified)	HIF-2a block 53 | HIF-2a inh conf 55 | HIF-1a counter inactive
COc1ccc(CN(CCC(c2ccccc2)c2ccc(OC(C)C)cc2)C(=O)CCl)cc1OC (stereo unspecified)	KKLEB cytotox -85.2, CF NFkB block 80.7, HIF-2a block 96.0, Peg3 promoter 106.3 | Mdm2-MdmX confirm 102.7
Cn1cc(Br)c(C(=O)N/N=C/c2cc3ccccc3nc2Cl)n1	none
O=C(COC(=O)c1nc(Cl)c(Cl)c(Cl)c1Cl)NCc1ccccc1	HIF-2a block 69.6, Peg3 promoter 92.5 | HIF-2a inh conf inactive | HIF-1a counter inactive
CC(=O)OCC(=O)[C@@]1(O)CCC2C3CCC4=CC(=O)CCC4(C)C3C(=O)CC21C (stereo partly specified)	none
CC(C)(C)NCC(=Cc1ccccc1)C(=O)c1ccccc1	Shn3 3UTR inh 97.2, HIF-2a block 79.5, Peg3 promoter 100.7, LMP1 NFkB inh 87.1 | HIF-2a inh conf 99.0 | HIF-1a counter 106.9
CCOC(=O)C1=C(CN2CCN(CCC#N)CC2)NC(=O)NC1c1ccc2c(c1)OCO2 (stereo unspecified)	none
COC(=O)Cc1cc(=O)[nH]c(/N=C(\N)Nc2ccccc2C)n1	none
C=CCn1c(SCC(=O)N(C(C)CC)C2CCS(=O)(=O)C2)nc2ccccc2c1=O (stereo unspecified)	none
CC1O[C@@H]2O[C@](O[C@H](C)CC[C@@H](C)O)(c3ccccc3)O[C@@H]2C[C@H]1O (stereo partly specified)	none
O=C(NCCSc1ncc(-c2ccc(F)cc2)[nH]1)c1ccc2c(c1)OCO2	none
COc1ccc(-c2noc(CCC(=O)NCC3CCCO3)n2)cc1 (stereo unspecified)	none
CCOc1ccc(OCc2cccc(C(=O)N3CCCCCC3)c2)cc1	HIF-2a block 44, LMP1 NFkB inh 53 | HIF-2a inh conf inactive | HIF-1a counter inactive
CCc1nnc(NC(=O)CSCc2cc(=O)n3nc(C)sc3n2)s1	none
COc1ccc(SC[C@H](CC(C)C)N2CCN(CCc3ccccc3)CCC2=O)cc1	none
CC(C(=O)N1CCN(Cc2ccccc2)CC1)c1ccc([N+](=O)[O-])cc1 (stereo unspecified)	none
CCOC(=O)Sc1nc2ncncc2[nH]1	none
O=C1C(O)=C(O)C(=O)c2ccccc21	none
CCOc1cccc(/C=N/Nc2ccc(S(=O)(=O)N(CC)CC)cn2)c1O	Shn3 3UTR inh inconclusive, LMP1 NFkB inh 57 | Mdm2-MdmX confirm 91
COc1cc(OC)c(C(=O)/C=C/c2ccc(OCc3ccccc3)c(OC)c2)c(OC)c1	HIF-2a block 46 | HIF-2a inh conf inactive | HIF-1a counter inactive
CC(C)c1nc2oc3c(N(C)CCO)ncnc3c2c2c1CCC2	none
COc1ccc(-c2cc(-c3ccccc3)c(C#N)c(S(C)(=O)=O)n2)cc1	HIF-2a block 88, Peg3 promoter 104 | HIF-2a inh conf inactive | HIF-1a counter 85
CCOc1cc(/C=C\[N+](=O)[O-])ccc1OCC(=O)N1CCOCC1	HIF-2a block 82.6, Peg3 promoter 78.1 | HIF-2a inh conf 88.3 | HIF-1a counter 84.9
CCn1c(COc2cccc3ccccc23)nnc1SCC(=O)OC1CCCCC1	HIF-2a block 57.6 | HIF-2a inh conf inactive | HIF-1a counter inactive
CCOC(=O)C1=C(CC)Nc2ccccc2N=C1NC(=O)c1cc(C)on1	none
O=c1c2c3nc4ccccc4nc3n(Cc3ccccc3)c2ncn1Cc1ccco1	HIF-2a block 43.6, Peg3 promoter 75.7 | HIF-2a inh conf inactive | HIF-1a counter 78.2
Nc1ccc(C(=O)N/N=C/c2c[nH]c3ccccc23)cc1	none
Cc1ccc(Cn2ccsc2=NC(=O)CCl)cc1	KKLEB cytotox -92.3, CF NFkB block 93.8 | Mdm2-MdmX confirm 103.0
CC1CCCCN1C(=O)COC(=O)c1cc([N+](=O)[O-])ccc1N (stereo unspecified)	none
CCOc1ccc(Br)cc1C(=S)N1CCCC1	none
FC(F)(F)c1nnc(-c2ccccc2)nc1Sc1ccc(Cl)cc1	Shn3 3UTR inh 91.7, HIF-2a block 61.7, Peg3 promoter 73.8 | HIF-2a inh conf 48.1 | HIF-1a counter 91.1
O=C(NC1CCCC1)C(c1ccccc1)n1c(CSCCOc2ccccc2)nc2ccccc21 (stereo unspecified)	HIF-2a block 64.8 (no result: Shn3 3UTR inh, KKLEB cytotox, CF NFkB block, Peg3 promoter, LMP1 NFkB inh) | HIF-2a inh conf 79.3 | HIF-1a counter 66.5
CCCCCCN1C[C@@H](n2cc(COC(=O)c3ccccc3)nn2)[C@H](O)C[C@@H]1c1ccc(Cl)cc1	none
NC(=O)NC(=O)COC(=O)CCCSc1nc2ccccc2s1	HIF-2a block 70.6 | HIF-2a inh conf 82.9 | HIF-1a counter 61.8
CC1(C)CC(NC(=O)c2ccc(Cl)c(Cl)c2)CC(C)(C)N1	none
CC(=O)OC(C)(C)/C=C/C(=O)[C@](C)(O)C1[C@H](O)C[C@@]2(C)C3CC=C4C(C=C(O[C@@H]5O[C@H](CO)[C@@H](O)[C@H](O)[C@H]5O)C(=O)C4(C)C)[C@]3(C)C(=O)C[C@]12C (stereo partly specified)	KKLEB cytotox -68.0, CF NFkB block 73.5, HIF-2a block 45.8, Peg3 promoter 57.5 | HIF-2a inh conf inactive | HIF-1a counter inactive
O=c1cc(-c2ccccc2)oc2ccc3ccccc3c12	KKLEB cytotox -67, HIF-2a block 51, LMP1 NFkB inh 68 | HIF-2a inh conf 70 | HIF-1a counter 57
N/C(=N\OC(=O)c1ccc([N+](=O)[O-])cc1)c1cccnc1	none
CCOC(=O)C1CCN(Cc2cc(=O)oc3c(C)c(C)ccc23)CC1	HIF-2a block 57.0 | HIF-2a inh conf 78.2 | HIF-1a counter inactive
